# Data from PubChem BioAssay (NCATS).
# Records with an inconclusive call do not appear. Where a call stands in place of a potency, no number is given. A number with no mark means an inactive call. Activity calls are given as the source filed them. Calls come from the whole dose curve; as a rule, active = well fitted curve in the direction sought with a large enough effect; inconclusive = small, poorly fitted or top-dose-only effect, or another doubt; inactive = no such curve, though single readings can be large; an effect the other way counts as inactive or inconclusive.
# Legend:
# [1] = molecular target: Cellular tumor antigen p53 (Homo sapiens) (UniProt P04637); assay: Primary qHTS for small molecule compounds that upregulate eGFP-tagged delta133p53alpha (in N-terminal) cells. (AID 2060322); details: NCI-H358 eGFP-delta133p53alpha fluorescence, 24 h; activation: hits give high values; note: nearly all actives have a fitted effect of over 75% in size; note: potency is the fitted concentration of half-maximal effect
# Sequence of Cellular tumor antigen p53 (Homo sapiens) (P04637 whole entry, looked up): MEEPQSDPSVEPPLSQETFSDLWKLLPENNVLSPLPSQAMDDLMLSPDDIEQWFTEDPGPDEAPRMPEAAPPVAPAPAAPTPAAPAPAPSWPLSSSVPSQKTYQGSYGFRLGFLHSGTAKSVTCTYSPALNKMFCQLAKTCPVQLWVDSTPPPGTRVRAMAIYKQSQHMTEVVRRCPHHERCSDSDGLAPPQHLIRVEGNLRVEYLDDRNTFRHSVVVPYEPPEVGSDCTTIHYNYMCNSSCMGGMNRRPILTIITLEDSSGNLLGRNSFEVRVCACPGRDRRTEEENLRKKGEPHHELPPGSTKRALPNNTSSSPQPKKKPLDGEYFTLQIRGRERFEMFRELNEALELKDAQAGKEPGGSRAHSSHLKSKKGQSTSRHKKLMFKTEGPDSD
# Summary of the method: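 NCI-H358 cells pre-induced 24 h with 10 ng/ml doxycycline to express N-terminal eGFP-delta133p53alpha, then dosed 24 h at 37C without doxycycline; fixed, Hoechst-stained, GFP intensity by laser scanning cytometry, normalized to DMSO (0%) and 57.5 uM 5-azacytidine (100%).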
# [2] = molecular target: Retinaldehyde dehydrogenase 3 (Homo sapiens) (UniProt P47895); assay: qHTS for Inhibitors of the Aldehyde Dehydrogenase Family (ALDH1A3) Primary screen (AID 2061315); details: ALDH inhibition qHTS; series mostly up to 56 µM
Compound,activation [1] [%],Potency [2],Potency [1]
C=C(COC(=O)CC(C)C)C1Cc2cc(C(C)=O)ccc2O1 (configuration not stated),-15.2,inactive,
C/C=C/C=C/C(O)=C1\C(=O)[C@]2(C)C3C(C(=O)CC/C=C/C)=C(O)C4(C)C1[C@]1(C)O[C@@]4(O)[C@@]3(C)O[C@@]12O,1.53,inactive,
CC(C)CC(=O)n1cc(C(N)=O)c(=O)cc1C(O)c1ccccc1 (configuration not stated),-1.53,inactive,
C=CC(=O)Nc1ccc(CN2C(=O)N(c3cc(OC)cc(OC)c3)Cc3cnc(Nc4ccc(N5CCN(C)CC5)cc4)nc32)cc1,,inactive,13.5 µM (active)
C/C=C(/COC(=O)/C(C)=C/C)C(=O)OC/C=C/c1ccc(OC)cc1,0.893,inactive,
O=c1[nH]cnc2c([C@@H]3N[C@H](CO)[C@@H](O)[C@H]3O)c[nH]c12,10.3,inactive,
O=c1cc(NCCCN[C@@H]2CCOc3c(Br)cc(Br)cc32)[nH]c2ccsc12,0.477,inactive,
COc1ccc([C@@]2(O)c3c(ccc4c3OC(C)(CCC=C(C)C)C=C4)NC(=O)[C@@H]2OC)cc1 (some centres not stated),-6.87,inactive,
CCc1c(Cl)c(O)c(Cl)c(O)c1C(=O)O[C@H]1[C@H](O)[C@H](OC)[C@H](OC/C2=C\C=C\C[C@H](O)/C(C)=C\[C@H](CC)[C@@H](O[C@@H]3OC(C)(C)[C@@H](OC(=O)C(C)C)[C@H](O)[C@@H]3O)/C(C)=C/C(C)=C/C[C@@H]([C@@H](C)O)OC2=O)O[C@@H]1C,-0.333,inactive,
CCC/C=C/C=C/C1CC(O)C(O)C(=O)C1CO (configuration not stated),-17.6,inactive,
CC1CCC2(C(=O)O)CCC3(C)C(=CCC4C5(C)CCC(O)C(C)(CO)C5CCC43C)C2C1(C)O (configuration not stated),-0.893,inactive,
COCc1c(O)c(C(=O)O)c(C)c2c1OC(=O)c1c(C)cc(O)c(CO)c1O2,0.893,inactive,
COc1cc(CCc2ccc(OCC=C(C)C)cc2)cc(OC)c1OC,-17.6,inactive,
CC[C@]1(O)C[C@@H]2CN(CCc3c([nH]c4ccccc34)[C@@](C(=O)OC)(c3cc4c(cc3OC)N(C)[C@H]3[C@@](O)(C(=O)OC)[C@H](OC(C)=O)[C@]5(CC)C=CCN6CC[C@]43[C@@H]65)C2)C1,-35.1,inactive,
COc1ccccc1NC(=O)Nc1ccc2ccccc2c1,-9,inactive,
CC/C=C\C/C=C\C/C=C\CCCCCCCC(=O)OCC(O)COC1OC(CO)C(O)C(O)C1O (configuration not stated),29.8,inactive,
